The source of these data is PubChem BioAssay (NCI).

The panel holds about 83,000 compounds, 20% with a hit somewhere; the sample as a whole holds those more often.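 Values shown are percent growth following 48 h exposure of cells in 96-well plates to a single concentration of compound; below 10 was considered active.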 Unmarked numbers belong to inactive results. Calls of active or inactive are those of the source.

Holding throughout (assay): NCI-60 one-dose screen, 48 h (100 = growth as untreated, 0 = no growth, -100 = all killed)
Experiment [1] deals with HCT-15 colon. The settings on record: 10 µM unless noted.
In experiment [2] the test system is HT29 colon. The note with it: 10 µM unless noted.
Experiment [3] deals with SNB-75 CNS. The note with it: 10 µM unless noted.
Experiment [4] deals with U251 CNS. The note with it: 10 µM unless noted.
In experiment [5] the test system is PC-3 prostate. The settings on record: 10 µM unless noted.
Experiment [6] relates to SK-MEL-5 melanoma. The settings on record: 10 µM unless noted.
Experiment [7] deals with UACC-62 melanoma. The settings on record: 10 µM unless noted.
The test system of experiment [8] is LOX IMVI melanoma. The settings on record: 10 µM unless noted.
Experiment [9] has as its system SK-MEL-28 melanoma. The note with it: 10 µM unless noted.
Experiment [10] relates to SK-MEL-2 melanoma. The note with it: 10 µM unless noted.
For experiment [11], the system named is UO-31 renal. The note with it: 10 µM unless noted.
Experiment [12] deals with ACHN renal. The note with it: 10 µM unless noted.
Experiment [13] has as its system CAKI-1 renal. The settings on record: 10 µM unless noted.
The subject of experiment [14] is A498 renal. The settings on record: 10 µM unless noted.
Experiment [15] concerns MOLT-4 leukemia. The settings on record: 10 µM unless noted.
In experiment [16] the test system is SNB-19 CNS. The note with it: 10 µM unless noted.
Experiment [17] has as its system EKVX NSCLC. The settings on record: 10 µM.
Experiment [18] concerns TK-10 renal. The settings on record: 10 µM unless noted.
Experiment [19] relates to CCRF-CEM leukemia. The settings on record: 10 µM.
For experiment [20], the system named is SN12C renal. The note with it: 10 µM unless noted.

Turning to `CCOc1ccc(Br)cc1/C=C(\C#N)c1ccc([N+](=O)[O-])cc1`, the growth was 84.7% in [1]; 87.1% in experiment [2]; 22.1% in [3]; 67.3% in experiment [4]; 71.2% in experiment [5]; 81.8% in [6]. In addition, the growth in [7] is 91.7%; in [8] it was 87.8%; in experiment [9], 58.6%; in experiment [10], 88.6%; in experiment [11] it was 81.5%; in experiment [12], 68%. Besides, the growth in [13] was 77.7%; in experiment [14], 80.2%; in experiment [15], 82.7%.

`COc1cc2cn3c4ccc(O)cc4[nH]c(=O)c3c2cc1OC`: the growth in [1] was 23.3%; in [2], -70.2% (active); in experiment [16] it was 30.9%; in experiment [4], 12%; in experiment [5] it was 66.4%; in experiment [6], -90.7% (active). The growth in experiment [7] was -9.19% (active); in experiment [8], 0.607% (active); in [9], 11.5%; in experiment [17], 18.4%; in experiment [11] it was -32.2% (active); in experiment [18] it was -22.6% (active). The growth in [12] is -26% (active); in experiment [13], -51.7% (active); in experiment [14] it was -20.6% (active); in experiment [19], 5.83% (active); in experiment [15] it was -9.94% (active).

As to `COc1cc(C(=O)Nc2ccc(N(C)C)cc2)cc(OC)c1OC`, the growth in [1] was 73.3%; in [2], 86.2%; in experiment [3] it was 74.9%; in [4], 95.4%; in [5], 91.4%; in [6], 89.9%. The growth is 82% in experiment [7]; 93.3% in experiment [8]; 81.9% in experiment [9]; 78.8% in [10]; 85.8% in [11]; 93.1% in experiment [12]. Besides, the growth in experiment [13] was 91.1%; in experiment [14] it was 82.1%; in experiment [15], 92%.

As to `CCCCCCCCC/C(=N\NC(=O)c1ccncc1)c1ccc(O)c(O)c1O`, the growth in experiment [2] was 29%; in experiment [3], 37.1%; in [16], 33.8%; in experiment [4] it was 12.1%; in experiment [5], 47%; in experiment [6], -18.8% (active). For the same molecule, the growth in experiment [7] is -5.54% (active); in experiment [8] it was 22.9%; in experiment [9], 43.7%; in experiment [10], 38.5%; in experiment [17], 34.5%; in [20], 25.7%. The growth is 20.8% in experiment [11]; 43.1% in experiment [18]; 15.8% in experiment [12]; 14.3% in [13]; 45% in [14]; 9.71% (active) in experiment [19].

`CC(C)C(=O)c1ccc(Cl)s1`: the growth in experiment [1] is 97.5%; in experiment [2], 120%; in [3], 80.9%; in [4] it was 99.2%; in [5], 103%; in experiment [6], 92.8%. The growth is 100% in experiment [7]; 91% in [8]; 111% in [9]; 96.5% in experiment [10]; 99.3% in experiment [20]; 79.1% in experiment [11]. Further, the growth in [12] is 104%; in experiment [13] it was 107%; in [14] it was 79.6%; in experiment [15], 97.4%.

Regarding `COc1cc(-c2nn(-c3ccc(NC(=O)Nc4cc(C(F)(F)F)cc(C(F)(F)F)c4)cc3)cc2-c2ccncc2)ccc1Cl`, the growth in experiment [1] is 6.27% (active); in experiment [2] it was -30.2% (active); in experiment [16], 26.7%; in experiment [4] it was 7.85% (active); in experiment [6], -71% (active); in experiment [7], 3.75% (active). Also, the growth in experiment [8] was -1.69% (active); in experiment [9], 5.41% (active); in experiment [17] it was -1.64% (active); in experiment [20], 17.3%; in [11] it was -7.1% (active); in [18], -32.5% (active). Further, the growth in [13] is -12.5% (active); in [14], -1.9% (active); in [19], 16.6%; in [15], 7.23% (active).

For `CCCCCN1CCN(C(CC(=O)c2ccccc2)C(=O)c2ccccc2)CC1` (stereo not drawn), the growth is 94.5% in experiment [1]; 96.4% in experiment [2]; 100% in experiment [3]; 92.6% in experiment [4]; 92.6% in experiment [5]; 106% in experiment [6]. The growth in experiment [8] was 82.8%; in experiment [9], 119%; in experiment [10] it was 104%; in experiment [17] it was 110%; in [11], 95%; in experiment [18] it was 99.9%. Further, the growth is 106% in [12], 81.6% in experiment [13], -14.7% (active) in experiment [19] and 27.9% in experiment [15].
